Results on 26 compounds are retold here after PubChem BioAssay.

In assay [1] the test system is XIP peptide (Xip251-270) binding. Briefly: XIP fragment 251-270 binding compounds – biochemical, small-molecule microarray, fluorescence 635/667 nm, 0.1 µg/mL protein, primary screen (AID 1182). Conditions: fluorescent protein binding, 635 nm, higher = more signal, called active from +8 up or from −8 down.
Another assay relates to XIP peptide (Xip251-270). Put plainly: compounds binding XIP fragment 251-270 – biochemical, small-molecule microarray, fluorescence 635/667 nm, 0.5 µg/mL protein, primary screen (AID 1183). The settings on record: fluorescence 635 nm, higher = more signal.
A short description of assay [2]: blood-stage malaria parasite viability loss – strain 3D7, DAPI fluorescence, 100 nL, primary screen (AID 1184).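 Note: parasites grown inside human red blood cells in medium with human serum.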 Conditions: P. falciparum 3D7 growth, 3 d, higher = more signal.
The target of assay [3] is Homeobox protein Hox-A13 (Mus musculus) (UniProt Q62424). Put plainly: disruptors of Hoxa13 oligonucleotide interaction – biochemical, fluorescence polarization, labeled oligonucleotide, primary screen (AID 1185). The settings on record: Hoxa13:DNA binding, 15 min, higher = more signal, called active from +8 up or from −8 down. For orientation: Fluorescence polarisation rises when a labelled molecule tumbles more slowly, as on binding a larger partner.
Chain of Homeobox protein Hox-A13 (Mus musculus) (Q62424 whole entry, looked up): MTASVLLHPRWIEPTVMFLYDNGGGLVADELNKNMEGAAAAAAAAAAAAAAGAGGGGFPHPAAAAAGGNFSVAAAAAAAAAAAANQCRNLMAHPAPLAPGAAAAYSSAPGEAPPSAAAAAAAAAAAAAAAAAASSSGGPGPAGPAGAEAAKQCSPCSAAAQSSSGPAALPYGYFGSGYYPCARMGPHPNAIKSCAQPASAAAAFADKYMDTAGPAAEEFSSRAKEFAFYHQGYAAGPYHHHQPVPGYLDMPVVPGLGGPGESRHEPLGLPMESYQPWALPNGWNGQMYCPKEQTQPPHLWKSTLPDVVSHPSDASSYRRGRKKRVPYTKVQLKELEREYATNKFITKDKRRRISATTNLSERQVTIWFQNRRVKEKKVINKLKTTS

Assay [4] is described as follows: blockers of DNA damage checkpoint Chk1 activation – imaging, HeLa, hydroxyurea, phospho-Chk1 antibody, percent positive cells, primary screen (AID 1186). The settings on record: hydroxyurea-induced phospho-Chk1 immunofluorescence imaging, higher = more signal.
A short description of assay [5]: blockers of DNA damage checkpoint Chk1 activation – imaging, HeLa, hydroxyurea, phospho-Chk1 nuclear intensity, primary screen (AID 1187). The settings on record: hydroxyurea-induced phospho-Chk1 immunofluorescence imaging, higher = more signal.

SMILES strings stand for the structures. Calls of active or inactive are those of the source. Unless noted, the rule behind the calls is not given here.

With `C=C(COC)C(=O)CC[C@H](OC(C)=O)c1cccc(OCCO)c1`, the composite z-score is 0.623 (inactive) in assay [1] and -0.762 in the assay on XIP peptide (Xip251-270). Besides, the z-score is -2.3 in assay [2], -4.76 (inactive) in assay [3], 0.305 (inactive) in assay [4] and -0.0656 (inactive) in assay [5].
As for `CO[C@H]1O[C@H](CO)[C@@H](OC(=O)Nc2ccc3c(c2)OCO3)[C@H](OC(=O)Nc2ccccc2)[C@H]1OC(=O)Nc1ccccc1`, the composite z-score in assay [1] was 0.981 (inactive); in the assay on XIP peptide (Xip251-270) it was 0.831. For the same compound, the z-score is -2.49 in assay [2], -4.76 (inactive) in assay [3], -0.328 (inactive) in assay [4] and -0.439 (inactive) in assay [5].
Regarding `CC(C)NC(=O)[C@@]1(Cc2ccccc2I)c2ccccc2C(=O)N(Cc2ccccc2)[C@H]1c1ccc(CO)cc1`, the results for the composite z-score (in assay [1]; in the assay on XIP peptide (Xip251-270)) were 0.257 (inactive) and 0.784, respectively. In addition, the z-score was -1.22 in assay [2], -4.87 (inactive) in assay [3], -0.303 (inactive) in assay [4] and -0.346 (inactive) in assay [5].
Regarding `COC(=O)[C@@]1(Cc2ccccc2)[C@H]2c3cc(C(=O)N(C)C)n(Cc4cc(C)n(C)n4)c3C[C@H]2CN1C(=O)c1ccccc1`, the composite z-score in assay [1] was -0.0185 (inactive); in the assay with XIP peptide (Xip251-270) it was 0.635. Besides, the z-score in assay [2] is -1.19; in assay [3], -5.13 (inactive); in assay [4], 0.489 (inactive); in assay [5], 0.42 (inactive).
Take `C=CCC(OC(C)=O)[C@@H]1[C@@H](N(Cc2ccc(-c3ccccc3)cc2)C(=O)Cc2ccc(F)cc2)c2cc(OCCCO)ccc2N1C(=O)c1ccc2ccccc2n1` (stereo partly specified): the results for the composite z-score (in assay [1]; with XIP peptide (Xip251-270)) were -0.517 (inactive) and -0.32, respectively. Besides, the z-score in assay [2] was -1.35; in assay [3] it was -1.5 (inactive); in assay [4] it was 0.344 (inactive); in assay [5], -0.0849 (inactive).
As for `C=CCC(OC(C)=O)[C@@H]1[C@@H](N(Cc2cc3ccccc3o2)C(=O)c2ccc(C)cc2)c2cc(OCCCO)ccc2N1C(=O)c1ccc2ccccc2c1` (stereo partly specified), the composite z-score was -0.014 (inactive) in assay [1] and -0.152 with XIP peptide (Xip251-270). The z-score is -0.585 in assay [2], -1.33 (inactive) in assay [3], -0.252 (inactive) in assay [4] and 0.0758 (inactive) in assay [5].
For the compound `CC(C)N1CC=CC23O[C@@H]4C=CCOC(=O)[C@@H]4[C@H]2C(=O)N(CCO)[C@@H]3C1=O` (stereo partly specified), the figures for the composite z-score (in assay [1]; in the assay with XIP peptide (Xip251-270)) were -0.145 (inactive) and -0.014, respectively. Also, the z-score in assay [2] was 0.74; in assay [3], -2.98 (inactive); in assay [4], -0.514 (inactive); in assay [5] it was -0.419 (inactive).
In the case of `Cc1ccccc1C(O)C1C=CC2C(=O)N(C)C(=O)C2N1Nc1ccccc1` (stereo unspecified), the composite z-score in assay [1] was 0.381 (inactive); in the assay on XIP peptide (Xip251-270), 0.632. Also, the z-score is 1.11 in assay [2], -3.24 (inactive) in assay [3], 0.251 (inactive) in assay [4] and -0.594 (inactive) in assay [5].
With `CN(C)C(=O)[C@@]1(CCC(=O)OC(C)(C)C)N=C(c2ccc(OCCCO)cc2)O[C@H]1c1ccccc1`, the results for the composite z-score (in assay [1]; with XIP peptide (Xip251-270)) were 0.373 (inactive) and 0.909, respectively. In addition, the z-score in assay [2] is -1.8; in assay [3], -5.79 (inactive); in assay [4] it was 0.196 (inactive); in assay [5], 0.0613 (inactive).
In the case of `COCCOC(=O)N1C(=O)[C@@]2(c3cc(C#CC4=CCCCC4)ccc31)[C@H](C(=O)N1CCc3cc(OC)c(OC)cc3C1)[C@H]1C(=O)O[C@H](c3ccccc3)[C@H](c3ccccc3)N1[C@@H]2c1ccccc1OCCO`, the composite z-score in assay [1] was 0.0851 (inactive); in the assay on XIP peptide (Xip251-270), 0.544. Also, the z-score is -2.23 in assay [2], 2.24 (inactive) in assay [3], -0.0513 (inactive) in assay [4] and 0.226 (inactive) in assay [5].
For `O=C(CCN1CCOCC1)c1cccc(O)c1`, the composite z-score is 1.55 (inactive) in assay [1] and 0.421 in the assay on XIP peptide (Xip251-270). Besides, the z-score in assay [2] is -1.5; in assay [3], -2.35 (inactive); in assay [4], -0.111 (inactive); in assay [5], 0.114 (inactive).
For the compound `COC(=O)C[C@@H]1C[C@H](C)[C@]2(O1)C(=O)N(Cc1ccccc1)c1ccc(NC(C)=O)cc12`, the composite z-score is -0.16 (inactive) in assay [1] and 0.295 with XIP peptide (Xip251-270). In addition, the z-score was -1.78 in assay [2], -3.77 (inactive) in assay [3], -0.139 (inactive) in assay [4] and -0.194 (inactive) in assay [5].
In the case of `CCCC[C@H]1OB(O)C[C@H]2C1=C(C)C[C@H]1C(=O)N(Cc3ccccc3)C(=O)[C@H]12`, the composite z-score in assay [1] was 0.0643 (inactive); in the assay with XIP peptide (Xip251-270) it was 0.911. Also, the z-score is 0.508 in assay [2], -7.36 (inactive) in assay [3], -0.128 (inactive) in assay [4] and -0.379 (inactive) in assay [5].
As to `CC=CC(O)C1C=CC2C(=O)N(c3ccccc3)C(=O)C2N1Nc1ccc(C(C)C)cc1` (stereo unspecified), the figures for the composite z-score (in assay [1]; in the assay on XIP peptide (Xip251-270)) were 0.213 (inactive) and 0.766, respectively. Moreover, the z-score in assay [2] was -0.747; in assay [3] it was -2.24 (inactive); in assay [4], 0.55 (inactive); in assay [5], 0.538 (inactive).
`CN1C(=O)C2C=CC(C(O)c3ccccn3)N(Nc3ccccc3)C2C1=O` (stereo unspecified): the composite z-score in assay [1] was 0.632 (inactive); in the assay with XIP peptide (Xip251-270) it was 0.325. For the same compound, the z-score in assay [2] is 0.0014; in assay [3], -7.19 (inactive); in assay [4] it was -0.827 (inactive); in assay [5] it was -1.12 (inactive).
Take `C=CCC(OC(C)=O)[C@@H]1[C@@H](N(Cc2ccc(-c3ccccc3)cc2)C(=O)Cc2ccc(OC)cc2)c2cc(OCCCO)ccc2N1C(=O)c1ccc2ccccc2n1` (stereo partly specified): the composite z-score in assay [1] was 0.0404 (inactive); in the assay on XIP peptide (Xip251-270), 0.219. In addition, the z-score in assay [2] was -2.87; in assay [3], -1.25 (inactive); in assay [4] it was -0.0117 (inactive); in assay [5], 0.336 (inactive).
Regarding `C=CCOC(=O)[C@@H]1[C@H]2C(=O)O[C@H](c3ccccc3)[C@H](c3ccccc3)N2[C@H](c2ccc(OCCOC(=O)[C@@H]3C[C@@H]4C(=O)N[C@@H](Cc5ccccc5)C(=O)N4[C@@H]3c3cccc(OCCO)c3)cc2)[C@@]12C(=O)Nc1ccc(I)cc12`, the figures for the composite z-score (in assay [1]; with XIP peptide (Xip251-270)) were 0.299 (inactive) and 0.738, respectively. Moreover, the z-score was -1.69 in assay [2], -0.282 (inactive) in assay [3], 0.0948 (inactive) in assay [4] and 0.608 (inactive) in assay [5].
`COC(=O)[C@@]1(Cc2ccc(OC)cc2)[C@H]2c3cc(C(=O)N4CCCC4)n(CCc4c[nH]c5cc(F)ccc45)c3C[C@H]2CN1C(=O)c1ccccc1`: the composite z-score in assay [1] was 1.31 (inactive); in the assay with XIP peptide (Xip251-270), 0.687. Further, the z-score in assay [2] is -1.66; in assay [3], 0.828 (inactive); in assay [4], 0.527 (inactive); in assay [5], 0.598 (inactive).
For `C=C(COC)/C(=C/C[C@H](OC(=O)c1ccncc1)c1cccc(OCCO)c1)c1cc(C(=O)OC)ccc1OC`, the figures for the composite z-score (in assay [1]; with XIP peptide (Xip251-270)) were 1.46 (inactive) and 0.153, respectively. Moreover, the z-score in assay [2] was -2.96; in assay [3], -4.05 (inactive); in assay [4], -0.681 (inactive); in assay [5], -0.764 (inactive).
For the compound `N#Cc1ccc(NN2C(C(O)C3CCCCC3)C=CC3C(=O)N(c4ccccc4)C(=O)C32)cc1` (stereo unspecified), the composite z-score is 0.769 (inactive) in assay [1] and 0.694 with XIP peptide (Xip251-270). Further, the z-score in assay [2] was 0.898; in assay [3] it was -2.14 (inactive); in assay [4], -0.14 (inactive); in assay [5], -0.0947 (inactive).
In the case of `CCOC(=O)C[C@H]1[C@H](OC(=O)Cc2ccc3c(c2)OCO3)[C@@H](NC(=O)C2CCCCC2)c2cc(OCCCO)ccc2N1C(=O)Cc1ccc(OC)cc1`, the composite z-score was -0.219 (inactive) in assay [1] and 0.128 in the assay with XIP peptide (Xip251-270). In addition, the z-score is -0.383 in assay [2], -2 (inactive) in assay [3], -0.585 (inactive) in assay [4] and -0.868 (inactive) in assay [5].
Consider `COc1ccc([Si](C)(C)[C@@H]2[C@@H](CCn3cc([C@H](O)c4ccccc4)nn3)O[C@]3(C(=O)N(Cc4cccc(N5CCOC5=O)c4)c4ccccc43)[C@H]2C)cc1`, for which the results for the composite z-score (in assay [1]; with XIP peptide (Xip251-270)) were 0.672 (inactive) and 0.168, respectively. Besides, the z-score is -2.33 in assay [2], -2.64 (inactive) in assay [3], -0.862 (inactive) in assay [4] and 0.0282 (inactive) in assay [5].
As to `[N-]=[N+]=NCc1ccccc1C[C@]1(C(=O)NCCN2CCOCC2)N=C(c2ccc(OCCCO)cc2)O[C@H]1c1ccccc1N=[N+]=[N-]`, the composite z-score in assay [1] is 0.281 (inactive); in the assay on XIP peptide (Xip251-270), 0.614. Further, the z-score in assay [2] is -2.1; in assay [3] it was -1.02 (inactive); in assay [4], -0.2 (inactive); in assay [5] it was 0.0241 (inactive).
Consider `C=CC[C@]1(C(=O)N2CCOCC2)N=C(c2ccc(OCCCO)cc2)O[C@H]1c1ccccc1`, for which the composite z-score was 0.661 (inactive) in assay [1] and 0.362 in the assay on XIP peptide (Xip251-270). In addition, the z-score in assay [2] was -0.887; in assay [3], -6.82 (inactive); in assay [4], -0.274 (inactive); in assay [5] it was -0.217 (inactive).
As to `COc1cccc(C(=O)O[C@H]2CC[C@]3(C)C4=C(CCC3C2(C)C)[C@]2(C)CC[C@H]([C@H](C)CCCC(C)C)[C@@]2(C)CC4)c1` (stereo partly specified), the results for the composite z-score (in assay [1]; in the assay on XIP peptide (Xip251-270)) were -0.019 (inactive) and -0.519, respectively. Moreover, the z-score in assay [2] is -0.0127; in assay [3] it was -0.87 (inactive); in assay [4], 0.811 (inactive); in assay [5], 1.77 (inactive).
In the case of `COC(=O)c1c(CC[C@@H](CO)NC(=O)N[C@@H](Cc2ccccc2)Cn2cc(C3(O)CCCCC3)nn2)oc(C(C)=O)c1C(=O)OC`, the composite z-score in assay [1] was 0.295 (inactive); in the assay on XIP peptide (Xip251-270), 0.536. Moreover, the z-score was -2.48 in assay [2], -5.32 (inactive) in assay [3], -0.0682 (inactive) in assay [4] and -0.145 (inactive) in assay [5].
